# Compounds with a hit are over-represented: about 3.7% of the library has one in this group of screens.
# TbPYK inhibitor – qHTS of Trypanosoma Brucei Inhibitors; AID 624173, 2012; TbPYK enzyme, Kinase-Glo Plus ATP luminescence, 45 min; actives 0.12% (n = 410,000); pyruvate kinase (Trypanosoma brucei), Q57TT1; Potency, µM (titrated, usually from 76.8 µM), inactives show at the top dose activity, negative = inhibition, most hits filed as inhibitors; further: nearly all actives have a fitted effect of over 50% in size
#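 Activity of T. brucei pyruvate kinase was followed by Kinase-Glo Plus luminescence after the enzyme reacted 45 min at room temperature with 130 uM ADP (final) and substrate. Test compounds were added before ADP at multiple concentrations.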
# FMDV antiviral – High Throughput Screening for Foot and Mouth Disease Virus Antivirals. AID 1159524, 2015. actives 1.2% (n = 410,000). FMDV antiviral cell-based qHTS. Potency, µM (series often up to 57.9 µM), without a hit: at the top dose activity change, negative = inhibition, most hits filed as inhibitors; calls by dose curve; tested in HEK293T cells; further: read-out not given here; nearly all actives have a fitted effect of over 45% in size
# RE007 growth inh – qHTS Assay for Inhibitors of the HIV-1 protein Vpr; S. pombe RE007 Vpr strain, BacTiter-Glo ATP luminescence, 24 h; Potency, µM (series often up to 92.2 µM), for inactives: top-dose activity change, negative = less growth, actives largely listed as inhibitors; actives 0.21% (n = 360,000); AID 651644, 2012; active means well fitted falling curve with a large enough effect; inconclusive means small, poorly fitted or top-dose-only effect; inactive means no such curve, though single readings can be large or run the other way; further: nearly all actives have a fitted effect of over 50% in size
#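 Fission yeast RE007 carrying one integrated HIV-1 vpr copy, seeded at OD 0.01 in PMG+AL medium with 23 nL pinned compound. Grown 24 h at 30 degrees; viability read by BacTiter-Glo luminescence after 5 min.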
# Sm TGR block – qHTS Assay for the Inhibitors of Schistosoma Mansoni Peroxiredoxins. actives 3% (n = 360,000). Potency, µM (highest dose often 114 µM), for inactives: at the top dose activity change, negative = inhibition, actives largely listed as inhibitors. AID 485364, 2010. purified TGR, DTNB reduction, TNB absorbance 405 nm; further: nearly all actives have a fitted effect of over 60% in size
#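 First, TGR (20 nM dispensed) and NADPH were mixed with compound. Second, a 15 min room-temperature incubation followed. Third, further NADPH and then DTNB were added to start the reaction. Finally, TNB absorbance was monitored kinetically.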
# The depositor's hits bear a star; ? = inconclusive; . = no result given; [ ] = dose if it differs, or a comment. Unless noted, the call rests on the fitted dose curve; in most records, active means well fitted curve in the direction sought with a large enough effect; inconclusive means small, poorly fitted or top-dose-only effect, or another doubt; inactive means no such curve, though single readings can be large; an effect the other way counts as inactive or inconclusive. On the % scale 0 is the no-effect control and ±100 the full control effect; potency means the concentration at half of the fitted maximal effect.
SMILES,TbPYK inhibitor,FMDV antiviral,RE007 growth inh,Sm TGR block
CC(=O)Nc1c(I)c(C(=O)O)c(I)c(N(C)C(C)=O)c1I,0%,.,.,.
COc1ccccc1C(=O)Nc1nnc(S(=O)(=O)N(C)c2ccc(Cl)cc2)s1,0%,37%,.,-1%
CCOC(=O)c1oc2ccccc2c1NC(=O)c1ccco1,5%,?,3%,1%
Cn1c(SCC2CCCO2)nnc1C1CCN(Cc2ccc(-c3cccc(Cl)c3)o2)CC1 (configuration not stated),.,-10%,.,.
Cc1ccc(CN(Cc2cccnc2)C(=O)CN2C(=O)COc3ccccc32)o1,?,-12%,-5%,10µM*
Cn1ncnc2c(=O)n(C)c(=O)nc1-2,-3%,1.6µM*,-25%,-32%
Cc1cc(C(=O)NCc2ccccc2)c2c(C)nn(-c3cccc(Cl)c3C)c2n1,-8%,-22%,.,6%
Cc1cc(C)n(CCc2nc3c4ccccc4nc(N4CCN(c5ccc(F)cc5)CC4)n3n2)n1,-19%,-7%,.,6%
CC1(C)S[C@@H]2[C@H](NC(=O)C(C(=O)Oc3ccc4c(c3)CCC4)c3ccccc3)C(=O)N2[C@H]1C(=O)O (some centres not stated),1%,.,.,.
Cc1nc2ccccc2c2c1CC(C(C)(Cl)Br)O2 (configuration not stated),2%,8.9µM*,-16%,-8%
COc1ccc(C(=O)Nn2c(SCC(=O)NCc3ccco3)nc3ccccc3c2=O)cc1,-4%,14µM*,0%,?
COc1cc2c(cc1OC)C(c1ccco1)CC(=O)N2 (configuration not stated),1%,-6%,6%,8%
Cn1cccc1Cc1nnc(SCC(=O)NCc2ccco2)n1-c1ccc(F)cc1,-5%,4%,-13%,45µM*
O=C(NCCNC(=O)c1ccccc1)c1ccccc1,3%,-3%,-9%,-1%
FC(F)(F)c1cc(-c2ccccc2)nc(N2CCCCCC2)n1,0%,2%,2%,-25%
CC1=CC(=O)C=C(C)C1=NOc1ccccc1[N+](=O)[O-],-14%,-3%,-11%,28µM*
COc1ccc(-c2noc(CSCC(=O)Nc3cccc(C(F)(F)F)c3)n2)cc1OC,0%,22%,.,-1%
Cn1nc(C(C)(C)C)cc1C(=O)NCc1cc(F)cc2c1OCOC2,-9%,13µM*,-3%,25%
Cc1oc(-c2ccccc2Cl)nc1CS(=O)(=O)CC(=O)NCc1ccc(F)cc1,-2%,-19%,.,45µM*
CC1CCC(NC(=O)c2ccc(CS(=O)(=O)c3ccc(Cl)cc3)o2)CC1 (configuration not stated),3%,32µM*,.,-4%
CNc1sc(C(=O)c2ccccc2F)c(N)c1-c1nc2ccccc2s1,.,11%,-16%[3.69 µM],25µM*
COc1ccccc1CN1CCC(n2cc(C(=O)N3CCCCC3)nn2)CC1,.,-11%,.,.
COc1ccc(C(=O)c2coc3c2C(=O)C(=O)c2ccccc2-3)cc1,-3%,41%,40µM*,-25%
O=C1C(=C2CCCCC2)SC(=S)N1Cc1ccco1,-29%,0%,-18%,20µM*
Oc1ccc(C(c2nnnn2CCc2ccccc2)N2CCN(c3nc4ccccc4s3)CC2)cc1 (configuration not stated),-2%,-2%,-1%,8.9µM*
SMILES,TbPYK inhibitor,FMDV antiviral,RE007 growth inh,Sm TGR block
O=C(CSc1nc2c(oc3ccccc32)c(=O)n1Cc1ccco1)Nc1ccccc1Cl,1%,0%,.,0%
Cc1cccc(CNC(=O)c2c3n(c(C)cc2=O)-c2ccccc2SC(c2sccc2C)C3)n1 (configuration not stated),.,0%,.,.
S=C(NCc1cccnc1)Nc1cc(Cl)cc(Cl)c1,0%,62%,7%,28µM*
CC(C)Oc1ccc(C(=O)Nc2nc3ccccc3[nH]2)cc1,-12%,7.9µM*,-21%,3%
CCOC(=O)CN(C)C(=O)c1cnn(-c2ncc3c(n2)-c2ccccc2CCC3)c1C,.,55%,.,.
Cc1ccccc1C(=O)N1CCc2c(cnc(C)c2CNC(=O)c2ccc3c(c2)OCO3)C1,.,-16%,.,.
O=C(/C=C/c1ccc(Br)o1)OCc1ccccc1,0%,34%,-12%,22µM*
Cc1ccc(NC(=O)Cn2sc3nc(C)cc(C)c3c2=O)c(Cl)c1,2.5µM*,-10%,22%,-31%
